The labels stand for the following.
T1: RBFOX1 RRM (Homo sapiens, UniProt Q9NWB1 109-208)
T1 sequence: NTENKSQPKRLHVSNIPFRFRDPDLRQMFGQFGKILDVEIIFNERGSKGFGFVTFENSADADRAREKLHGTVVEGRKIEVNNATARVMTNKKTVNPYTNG

B1: AAAUGGU (DNA:RNA)
RNA: GGGAGACCGGAAUUCAGAUUGUCCAAAUGGUUUAAAUCCCGUCGUAGCCACCA
DNA 1: CAATCTGAATTCCGGTCTCCC
DNA 2: TGGTGGCTACGACGGGATT
B2: GAUCCGC (DNA:RNA)
RNA: B1 RNA with A25G, A27U, U28C, G29C, U31C
DNA 1: CAATCTGAATTCCGGTCTCCC
DNA 2: TGGTGGCTACGACGGGATT
B3: CCACACG (DNA:RNA)
RNA: B1 RNA with A25C, A26C, U28C, G29A, G30C, U31G
DNA 1: CAATCTGAATTCCGGTCTCCC
DNA 2: TGGTGGCTACGACGGGATT
B4: CUAAGCU (DNA:RNA)
RNA: B1 RNA with A25C, A26U, U28A, G30C
DNA 1: CAATCTGAATTCCGGTCTCCC
DNA 2: TGGTGGCTACGACGGGATT
B5: UUUGUUG (DNA:RNA)
RNA: GGGAGACCGGAAUUCAGAUUGUCCUUUGUUGUUAAAUCCCGUCGUAGCCACCA
DNA 1: CAATCTGAATTCCGGTCTCCC
DNA 2: TGGTGGCTACGACGGGATT
B6: UCCUUUG (DNA:RNA)
RNA: B5 RNA with U26C, U27C, G28U
DNA 1: CAATCTGAATTCCGGTCTCCC
DNA 2: TGGTGGCTACGACGGGATT
B7: UUUGUCC (DNA:RNA)
RNA: B5 RNA with U30C, G31C
DNA 1: CAATCTGAATTCCGGTCTCCC
DNA 2: TGGTGGCTACGACGGGATT
B8: UUUUGUG (DNA:RNA)
RNA: B5 RNA with G28U, U29G
DNA 1: CAATCTGAATTCCGGTCTCCC
DNA 2: TGGTGGCTACGACGGGATT
B9: UUGUCGU (DNA:RNA)
RNA: B1 RNA with A25U, A26U, A27G, G29C
DNA 1: CAATCTGAATTCCGGTCTCCC
DNA 2: TGGTGGCTACGACGGGATT
B10: UUGUUUG (DNA:RNA)
RNA: B5 RNA with U27G, G28U
DNA 1: CAATCTGAATTCCGGTCTCCC
DNA 2: TGGTGGCTACGACGGGATT
B11: UUUUUUG (DNA:RNA)
RNA: B5 RNA with G28U
DNA 1: CAATCTGAATTCCGGTCTCCC
DNA 2: TGGTGGCTACGACGGGATT
B12: UUGUUGU (DNA:RNA)
RNA: B1 RNA with A25U, A26U, A27G, G29U
DNA 1: CAATCTGAATTCCGGTCTCCC
DNA 2: TGGTGGCTACGACGGGATT
B13: UUUGUCG (DNA:RNA)
RNA: B5 RNA with U30C
DNA 1: CAATCTGAATTCCGGTCTCCC
DNA 2: TGGTGGCTACGACGGGATT

Residue numbers refer to the chain shown, from its start. The full ranking holds about 16,000 sequences; the median of “ka relative to ugcaugu” is about 0.0091, and the highest 2% start at about 0.032. Shown is part of a subset that was picked to be rich in the highest values.

The test concerns the target T1, RBFOX1 RRM. Briefly: EMSA; HiTS-Eq, 1 nM pool, 10 min; buffer printed only for the single-RNA assays: 10 mM Tris pH 7.5, 150 mM NaCl, 3.4 mM EDTA, 0.001% NP-40, 30 C. Conditions: tags: His6 N-terminal (pET28a); label: 5' 32P. In a few lines:
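A pool of RNA with 7 randomized nucleotides, 5′-radiolabelled and with DNA-annealed flanks, was equilibrated at 1 nM for 10 min in 50 µL with purified RbFox RRM, wild type or mutant, across increasing protein concentrations. Free RNA was separated by 8% native PAGE, excised, reverse-transcribed, barcoded by PCR and sequenced. Relative association constants were obtained from read-count changes of each RNA species versus the control reaction and normalised to the cognate motif.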
Background: Mobility shift assays separate free from complexed probe on a gel.
With B1, the binding signal is 0.00783 KA relative to UGCAUGU.

For B2, the binding signal was 0.0132 KA relative to UGCAUGU.

As for B3, the binding signal is 0.0022 KA relative to UGCAUGU.

For B4, the binding signal was 0.00577 KA relative to UGCAUGU.

Take B5: the binding signal was 0.0349 KA relative to UGCAUGU.

With B6, the binding signal was 0.0195 KA relative to UGCAUGU.

Take B7: the binding signal is 0.0149 KA relative to UGCAUGU.

For the molecule B8, the binding signal is 0.0302 KA relative to UGCAUGU.

In the case of B9, the binding signal is 0.0256 KA relative to UGCAUGU.

In the case of B10, the binding signal was 0.0392 KA relative to UGCAUGU.

On to B11, for which the binding signal was 0.0341 KA relative to UGCAUGU.

As to B12, the binding signal is 0.0241 KA relative to UGCAUGU.

As to B13, the binding signal is 0.0272 KA relative to UGCAUGU.

The values above are taken from paper PMC9911399, “Two distinct binding modes provide the RNA-binding protein RbFox with extraordinary sequence specificity”.
